Source: PubChem BioAssay
SKKanGAS inh – inhibitors of SKKanGAS S. pyogenes growth in kanamycin (SK-promoter or general growth effect). BacTiter-Glo, 6 h. inhibition, % at 7.5 µM. actives 1.3% (n = 300,000). AID 1662;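 active means mean replicate score, as percent of positive control median, at least 50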;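 further: strain carries kanamycin resistance gene driven by streptokinase promoter and grows in 40 µg/ml kanamycin; loss of luminescence reflects streptokinase promoter inhibition or plain growth inhibition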
Mdm2-MdmX inh – human Mdm2/MdmX binding inhibition. O15151+Q00987. SaOS-2 split-luciferase Mdm2/MdmX complementation, luminescence. inhibition, % at 8 µM. actives 3% (n = 330,000);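 active means inhibition of at least 50% at 8 µM in the primary screen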
MPTP inh – inhibitors of mitochondrial permeability transition pore; isolated mouse mitochondria, Ca2+ swelling absorbance, 30 min; inhibition, % at 10 µM; actives 1.4% (n = 360,000); AID 602449;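 active means inhibition of 50% or more, scaled per plate between neutral and stimulator controls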
NR3A LBD binder – modulators (binders) of human NR3A ligand-binding domain; NR3A LBD differential scanning fluorimetry, Tm shift; 0% = protein alone, 100% = glycine-bound protein; AID 1259313; Tm shift relative to glycine control, % at 25 µM; actives 2.5% (n = 340,000);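 active means melting temperature shift of at least 10% of the positive control shift, at one fixed dose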
CSC inhib – cancer stem cell inhibition. cancer stem cell-like cells viability, luminescence. inhibition, % at 7.5 µM. actives 1.1% (n = 300,000); in the data active means inhibition above about 75%; tested in HMLE shEcad cells
Beta apoptosis – beta cell apoptosis inhibition; INS-1E cytokine-induced death, ATP luminescence, 48 h; percent of positive-control rescue, neutral wells zero; protection from apoptosis, % (test concentration not listed); actives 0.8% (n = 300,000); AID 435005;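 active means Every replicate reaches about 75%, or at least half do and their mean reaches it too, limit read from the data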;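 further: higher means more ATP so stronger rescue from cytokine killing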
Numbers stand for hits; – = inactive; · = not tested or not shown. This is a sample that favours compounds with a hit; in the whole collection about 6.9% have one here.

SMILES | SKKanGAS inh | Mdm2-MdmX inh | MPTP inh | NR3A LBD binder | CSC inhib | Beta apoptosis
CC1C(=O)N2CCCc3cc(S(=O)(=O)N4CCN(c5cccc(Cl)c5)CC4)cc1c32 (centres undefined) | – | – | – | – | – | –
COCCCN(C(=O)CSc1nc2ccccc2c(=O)n1C)c1c(N)n(Cc2ccccc2)c(=O)[nH]c1=O | · | · | – | – | · | ·
O=c1nccc(N/N=C/c2ccccc2O)[nH]1 | – | – | – | · | – | 125
CCCCNS(=O)(=O)c1ccc(NC(=O)C2c3ccccc3Oc3ccccc32)cc1 | – | – | – | 19 | – | –
Nc1cccc(-c2nc3cc(S(=O)(=O)c4ccc5oc(-c6cccc(N)c6)nc5c4)ccc3o2)c1 | – | – | – | 23.6 | – | –
O=C(Nc1cnn(Cc2ccc(F)cc2)c1)C(c1ccccc1)c1ccccc1 | – | – | – | 20 | – | –
CC1=C(C(=O)OCc2ccccc2)C(c2cccc([N+](=O)[O-])c2)NC(=O)N1C (centres undefined) | – | – | – | – | – | –
CC(C)N1CCN(Cc2ccc(OCc3ccccc3)cc2)CC1CCO (centres undefined) | – | – | – | – | 77 | –
COc1ccccc1CNC(=O)c1cccc(S(=O)(=O)N(C)c2ccccc2)c1 | · | – | – | – | – | –
O=C(N/N=C/c1c[nH]c2ccccc12)c1cc(Br)ccc1O | – | – | – | 34 | – | ·
CN(CC(=O)Nc1ccc(F)c(F)c1F)C(=O)C1CCCO1 (centres undefined) | – | – | – | – | – | –
O=C(N/N=C/c1coc2ccc(Cl)cc2c1=O)c1ccc(O)cc1 | – | – | – | – | – | –
Cc1cc(N2CCCC2=O)cc(C)c1S(=O)(=O)NCCOc1ccccc1 | – | – | – | – | – | –
O=C(COc1ccc(Cl)cc1)Nc1ccccc1Cl | – | – | – | – | – | –
CCN1C(=S)N[C@@H](CCc2ccccc2)C(C(=O)OC)=C1C | – | – | – | – | – | –
CCOC(=O)c1ccc(NC(=O)NCc2cccnc2)cc1 | – | – | – | – | – | 101
CC(C)(C)c1ccc(S(=O)(=O)NNC(=O)c2cc3ccccc3[nH]2)cc1 | – | – | – | – | – | –
Cc1cccc(C(=O)Nc2cccc(NC(=O)c3ccccc3)c2)c1 | – | – | – | – | – | –
Cc1cccc(C2=NN(c3ccccc3)[C@H](CO)[C@H]2c2ccc(F)cc2)c1 | · | – | – | – | · | ·
COc1ccccc1C(=O)Nc1ccc(Oc2ncnc3sc(-c4ccccc4)cc23)cc1 | – | – | – | – | – | –
CC1CCCCN1S(=O)(=O)c1ccc(C(=O)Nc2nnc(-c3ccncc3)o2)cc1 (centres undefined) | – | – | – | – | – | –
C=CCn1c(=O)c2ccccc2n2c(SCC(=O)NC)nnc12 | – | – | – | – | · | ·
C[C@H](CO)N1C[C@H](C)[C@@H](CN(C)C(=O)Nc2ccccc2)Oc2ccc(NC(=O)Nc3ccc(C(F)(F)F)cc3)cc2C1=O | · | – | – | 11 | · | –
COc1cccc(OCCCn2cc(/C=C3/C(=N)N4C=C(C)SC4=NC3=O)c3ccccc32)c1 | – | – | – | – | – | –
CC(=O)CCC(=O)N1CCCC(N2CCN(c3cccc(Cl)c3)CC2)C1 (centres undefined) | – | – | – | – | – | ·
SMILES | SKKanGAS inh | Mdm2-MdmX inh | MPTP inh | NR3A LBD binder | CSC inhib | Beta apoptosis
O=C(/C=C/c1ccc(Cl)c(C(F)(F)F)c1)N1CCN(c2ccccn2)CC1 | – | – | – | – | – | –
O=C(c1cc(-c2ccccc2)n[nH]1)N1CCN(S(=O)(=O)c2ccccc2)CC1 | – | – | – | – | · | –
CC(/C=N/NC(=O)c1nnn(-c2nonc2N)c1C(C)C)=C\c1ccco1 | – | – | – | 19 | – | –
CC(=O)Nc1ccc(/C=C/c2noc(-c3ccccc3O)n2)cc1 | – | – | – | 12 | – | –
Cc1cccc(NC2=C(NC(=O)c3ccccc3)C(=O)c3ccccc3C2=O)c1 | – | – | – | 19 | – | 78
CCOC(=O)C1CCN(C(=O)c2cc(C)n(C(C)(C)C)n2)CC1 | – | – | – | – | – | –
CN(CCOc1ccccc1)C(=O)C1CCC(=O)N(CCCN2CCCC2=O)C1 (centres undefined) | – | – | – | – | – | –
O=C(Nc1ccc2c(c1)oc1ccccc12)c1cccnc1 | – | – | – | 17 | – | –
CCOc1ccc2oc(C(=O)NNC(=O)c3ccccc3O)c(C)c2c1 | 68.8 | – | – | – | · | –
CCOC(=O)Cc1cc(=O)n2[nH]cc(-c3cccc(Br)c3)c2n1 | 71.2 | – | – | – | – | –
CC1=C(C(=O)NC2CCC(C)CC2)C2(CCC(C)CC2)OC1=O (centres undefined) | – | – | – | 13.5 | – | –
COc1cc(OC)cc(C(=O)Nc2nc3ccccc3[nH]2)c1 | 59 | – | – | – | – | –
CCC(=O)NCCCCCCNC(=O)CC | – | – | – | – | – | –
CCCCC(CC)Cn1c(N)c(C#N)c2nc3ccccc3nc21 (centres undefined) | – | – | – | 11 | – | –
CCCCCCCCCCCC1=C(O)C(=O)C=C(O)C1=O | 102 | · | – | – | – | –
CC(C)(C)c1cc(NCc2ccccn2)n2ncc(-c3ccccc3)c2n1 | 108 | – | – | – | 78 | ·
COc1ccc(C)cc1NC(=O)Nc1ccc2c(c1)CCC2 | – | – | – | 11 | – | –
O=C(NCCCNC(=O)c1ccco1)c1ccc(F)cc1 | – | – | – | – | – | ·
O=C(N/N=C/c1ccc(OCc2ccc(F)cc2)cc1)c1ccccc1 | – | – | – | – | – | –
COCCN1CC(C(=O)NCc2ncccc2C)CCC1=O (centres undefined) | – | – | – | – | – | –
O=C(CNC(=O)c1ccc(Br)o1)NNC(=O)COc1ccccc1Cl | · | – | – | – | – | –
CC(=O)Nc1c(C)nn(-c2ccc([N+](=O)[O-])cc2)c1C | – | – | – | – | – | –
Oc1ccc(F)cc1-c1cc(-c2ccc3c(c2)OCCO3)n[nH]1 | 56 | – | – | – | – | –
Cc1ccccc1NC(=O)CSc1nc(O)cc(=O)n1C | – | – | – | 12 | – | ·
O=C(O)CS(=O)(=O)c1ccc(Oc2ccc(S(=O)(=O)CC(=O)O)cc2)cc1 | – | – | · | 11 | – | –
Cc1cc(Cl)c(OCCOCCN2CCC(C)CC2)c(Br)c1 | – | – | – | 16.7 | – | –
O=C(COC(=O)c1ccc([N+](=O)[O-])o1)NC1CCCc2ccccc21 (centres undefined) | · | – | – | – | – | –
CN(C(=O)COC(=O)C1CCN(S(=O)(=O)c2ccc3c(c2)OCCO3)CC1)C1CCS(=O)(=O)C1 (centres undefined) | – | – | – | – | – | –
CN1CCN(CCCOc2ccc(-c3ccccc3)cc2)CC1 | – | – | – | – | – | –
